Some test systems named below: NCI-H23 lung; NCI-H226 lung; HOP-62 NSCLC; NCI-H460 lung; HOP-92 NSCLC; NCI-H522 lung; A549/ATCC NSCLC; 786-0 renal; COLO 205 colon; DU-145 prostate; K-562 leukemia; MALME-3M melanoma; MDA-MB-231 breast; SF-268 CNS; SF-295 CNS; SF-539 CNS; UACC-257 melanoma; M14 melanoma; RXF 393 renal.
Holding throughout (test): NCI-60 one-dose screen, 48 h (100 = growth as untreated, 0 = no growth, -100 = all killed)
What all share (conditions): 10 µM unless noted

SMILES strings stand for the structures. The panel holds about 83,000 compounds, 20% with a hit somewhere; the sample as a whole holds those more often.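 For each line, cells grew in 96-well plates with the test compound present at a single concentration for 48 hours.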 A number with no mark means an inactive call. Active and inactive are the calls of the source. How the source made its calls: active means growth percent below 10; inactive means the rest.

Regarding `Cc1cccc(C)c1-c1cc(Cc2ccc(Cl)cc2)c(=O)[nH]n1`, the growth is 84.9% in the test on NCI-H23 lung; 97.3% in the test with NCI-H226 lung; 99.4% with HOP-62 NSCLC; 109% in the test on NCI-H460 lung; 78.6% with HOP-92 NSCLC; 95.3% with NCI-H522 lung. In addition, the growth in the test with A549/ATCC NSCLC is 37%; in the test on 786-0 renal, 104%; in the test on COLO 205 colon it was 108%; with DU-145 prostate it was 105%; with K-562 leukemia, 89.5%; in the test with MALME-3M melanoma, 111%. Moreover, the growth with MDA-MB-231 breast is 94.3%; in the test on SF-268 CNS, 93.6%; in the test with SF-295 CNS, 104%; with SF-539 CNS it was 111%; in the test on UACC-257 melanoma, 42.3%; in the test with M14 melanoma, 114%.

Take `COc1ccc(C(O)c2cc3c(N)c(C(=O)Nc4ccc(Cl)cc4)sc3nc2C)cc1` (configuration not stated): the growth was 32.7% in the test with NCI-H23 lung; 45.3% with NCI-H226 lung; 29.2% in the test on HOP-62 NSCLC; 5.37% (active) in the test with NCI-H460 lung; 49.3% with HOP-92 NSCLC; 7.8% (active) in the test on NCI-H522 lung. The growth in the test on A549/ATCC NSCLC was 29.5%; with 786-0 renal, 55.2%; in the test on COLO 205 colon, 13.6%; with DU-145 prostate, 6.92% (active); with K-562 leukemia, 3.42% (active); with MALME-3M melanoma it was 21%. The growth in the test on MDA-MB-231 breast is 41.8%; in the test on SF-268 CNS it was 42.8%; in the test with SF-295 CNS, 14.5%; with SF-539 CNS it was 20.7%; with UACC-257 melanoma, 56.4%; with M14 melanoma, 7.86% (active).

Turning to `CC(=O)c1c(C)[nH]c(-c2nc3ccc(N4CCN(C)CC4)cc3[nH]2)c1-c1ccccc1`, the growth in the test on NCI-H23 lung was 53%; in the test with NCI-H226 lung, 55.2%; in the test with HOP-62 NSCLC, 33.3%; in the test on NCI-H460 lung, 52.3%; in the test with HOP-92 NSCLC, 29.8%; with NCI-H522 lung, 25.4%. The growth was 38.1% in the test on A549/ATCC NSCLC; 85.9% in the test on 786-0 renal; 16.1% in the test with COLO 205 colon; 59.7% in the test on DU-145 prostate; 24.7% in the test on K-562 leukemia; 23.7% in the test with MALME-3M melanoma. The growth in the test on MDA-MB-231 breast was 32%; in the test on SF-268 CNS, 53.6%; with SF-295 CNS, 38.1%; with SF-539 CNS, 24.9%; in the test with UACC-257 melanoma, 48.4%; in the test on M14 melanoma, 94.7%.

Consider `COc1cc(NCC(C)(O)CN(CC(C)C)CC(C)C)c2nc(C)ccc2c1` (configuration not stated), for which the growth with NCI-H23 lung was 79.7%; in the test on NCI-H226 lung, 74.1%; in the test with HOP-62 NSCLC it was 92.5%; with NCI-H460 lung it was 101%; in the test with HOP-92 NSCLC, 79.8%; in the test on NCI-H522 lung it was 77.6%. Besides, the growth in the test with A549/ATCC NSCLC was 91%; in the test with 786-0 renal, 86.6%; in the test with COLO 205 colon, 79.5%; in the test with DU-145 prostate it was 110%; in the test with K-562 leukemia, 67.4%; with MALME-3M melanoma it was 94%. The growth in the test on MDA-MB-231 breast was 69.5%; with SF-268 CNS, 93.7%; with SF-295 CNS, 83.3%; in the test with SF-539 CNS it was 96.1%; in the test on UACC-257 melanoma it was 93.1%; in the test on M14 melanoma, 91.5%.

`O=C1Nc2c(ccc(Cl)c2Cl)/C1=C/c1ccc(F)cc1`: the growth is 87.2% with NCI-H23 lung; 84.8% in the test on NCI-H226 lung; 89.3% with HOP-62 NSCLC; 97.8% with NCI-H460 lung; 42.1% in the test on HOP-92 NSCLC; 76.4% in the test with NCI-H522 lung. Further, the growth in the test on A549/ATCC NSCLC is 41.1%; in the test on 786-0 renal, 76.7%; in the test on COLO 205 colon, 97.7%; in the test on DU-145 prostate, 113%; with K-562 leukemia, 85%; in the test with MALME-3M melanoma it was 105%. The growth in the test with MDA-MB-231 breast was 83.6%; in the test with SF-268 CNS, 88.8%; in the test with SF-295 CNS, 109%; in the test on SF-539 CNS it was 94.8%; in the test with UACC-257 melanoma, 97.9%; in the test on M14 melanoma it was 93.9%.

Consider `CCOC(=O)C1=C(C)NC(C)=C(C(=O)OCC)C1c1cc(Br)c(O)c(OC)c1`, for which the growth in the test on NCI-H23 lung is 34.3%; with NCI-H226 lung it was 32.7%; in the test on HOP-62 NSCLC, 31.8%; with NCI-H460 lung, 18.7%; in the test on HOP-92 NSCLC, 16.3%; with NCI-H522 lung, -37.5% (active). Also, the growth was 29.1% with 786-0 renal; 104% with COLO 205 colon; 20.8% in the test with DU-145 prostate; 25.5% in the test with K-562 leukemia; 33.3% in the test on MALME-3M melanoma; 53.7% in the test with MDA-MB-231 breast. Besides, the growth with RXF 393 renal is -26.6% (active); in the test on SF-268 CNS, 54.9%; in the test with SF-295 CNS it was 16.2%; in the test with SF-539 CNS, 22.8%; in the test with UACC-257 melanoma, 59.1%; in the test with M14 melanoma, 3.03% (active).

`CCOC(=O)N1CCc2c(sc3nc4nc[nH]n4c(=O)c23)C1`: the growth was 95% in the test on NCI-H23 lung; 82.4% in the test with NCI-H226 lung; 86.6% in the test with HOP-62 NSCLC; 109% in the test on NCI-H460 lung; 85.2% in the test on NCI-H522 lung; 100% with A549/ATCC NSCLC. For the same compound, the growth was 99.6% with 786-0 renal; 102% in the test on COLO 205 colon; 107% in the test with DU-145 prostate; 105% with K-562 leukemia; 102% with MALME-3M melanoma; 99.9% in the test on MDA-MB-231 breast. Moreover, the growth in the test on RXF 393 renal was 104%; in the test with SF-268 CNS, 99.7%; in the test with SF-295 CNS, 103%; with SF-539 CNS, 94.6%; in the test on UACC-257 melanoma, 109%; with M14 melanoma, 98.4%.

Regarding `Nc1ncc(C#Cc2cncc(NC(=O)c3cccc(C(F)(F)F)c3)c2)c2cccnc12`, the growth with NCI-H23 lung was 30.4%; in the test on NCI-H226 lung, 39.2%; in the test with HOP-62 NSCLC, 52.8%; in the test on HOP-92 NSCLC, 65.6%; in the test with NCI-H522 lung it was 67.2%; in the test with A549/ATCC NSCLC, 31.8%. For the same compound, the growth in the test on 786-0 renal is 63.9%; in the test with COLO 205 colon it was 47%; with DU-145 prostate, 43.7%; in the test with K-562 leukemia, 7.45% (active); with MALME-3M melanoma, -6.22% (active); with MDA-MB-231 breast, 36%. The growth was 58.4% in the test on SF-268 CNS; 61.2% in the test on SF-295 CNS; 43.8% with SF-539 CNS; 71.7% in the test on UACC-257 melanoma; 18.2% in the test on M14 melanoma.

As for `COc1ccc(/C=N/C2=C(C#N)C(c3ccccc3[N+](=O)[O-])c3ccc4ccccc4c3O2)cc1` (configuration not stated), the growth was 79% with NCI-H23 lung; 70.4% in the test with NCI-H226 lung; 103% with HOP-62 NSCLC; 91.4% in the test on NCI-H460 lung; 97.1% in the test on HOP-92 NSCLC; 88.1% in the test on NCI-H522 lung. The growth with A549/ATCC NSCLC was 99.8%; in the test with 786-0 renal it was 101%; in the test on COLO 205 colon, 104%; in the test with DU-145 prostate, 100%; in the test with K-562 leukemia it was 80.2%; in the test with MALME-3M melanoma it was 89.8%. The growth is 77.7% with MDA-MB-231 breast; 109% in the test on RXF 393 renal; 87.4% with SF-268 CNS; 94.9% in the test on SF-295 CNS; 97.3% with SF-539 CNS; 102% with UACC-257 melanoma. Further, the growth in the test on M14 melanoma was 90.4%.
